# Only some compounds are listed: those with a hit (about 1.4% of all), similar ones and a draw of the others.
# PGC1a acetyl inh – PGC1a acetylation modulation, inhibitor mode; U2OS PGC1a acetylation, AlphaScreen anti-acetyl-lysine; with virally co-expressed GCN5 acetyltransferase; inhibition, % at 15.6 µM; 350,000 compounds, 0.17% hits; AID 651687;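 active means every replicate shows inhibition of at least 40%; inconclusive means mean inhibition at least 40% but some replicate below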;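 further: 0% = neutral control wells and 100% = positive control wells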
# RAD54 branch – RAD54 (human) branch migration inhibition | Q92698 | 360,000 compounds, 0.14% hits | AID 602329 | RAD54 Holliday junction branch migration, FAM/BHQ fluorescence | inhibition, % at 10.4 µM;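 active means mean normalized replicate activity at least 40 and at least half of replicates scoring 40 or more; inconclusive means only one of the two criteria met; inactive means mean below 40 and under half of replicates reaching 40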;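 further: 0% = median of neutral control wells and 100% = median of positive control wells; inhibitors cause a drop in the FAM fluorescence signal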
# ERAP1 inh – ERAP1 (human) enzyme inhibition; inhibition, % at 10.7 µM; recombinant ERAP1, Leu-AMC fluorescence, 60 min; Q9NZ08; AID 652197; 340,000 compounds, 0.15% hits;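 active means mean replicate inhibition of at least 30%, or all replicates individually reaching that 30% level; inactive means mean below 30% and not every replicate reaching it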;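 further: 0% = neutral control wells and 100% = L-leucinethiol positive control wells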
# Target sequence (Q9NZ08 whole entry, looked up): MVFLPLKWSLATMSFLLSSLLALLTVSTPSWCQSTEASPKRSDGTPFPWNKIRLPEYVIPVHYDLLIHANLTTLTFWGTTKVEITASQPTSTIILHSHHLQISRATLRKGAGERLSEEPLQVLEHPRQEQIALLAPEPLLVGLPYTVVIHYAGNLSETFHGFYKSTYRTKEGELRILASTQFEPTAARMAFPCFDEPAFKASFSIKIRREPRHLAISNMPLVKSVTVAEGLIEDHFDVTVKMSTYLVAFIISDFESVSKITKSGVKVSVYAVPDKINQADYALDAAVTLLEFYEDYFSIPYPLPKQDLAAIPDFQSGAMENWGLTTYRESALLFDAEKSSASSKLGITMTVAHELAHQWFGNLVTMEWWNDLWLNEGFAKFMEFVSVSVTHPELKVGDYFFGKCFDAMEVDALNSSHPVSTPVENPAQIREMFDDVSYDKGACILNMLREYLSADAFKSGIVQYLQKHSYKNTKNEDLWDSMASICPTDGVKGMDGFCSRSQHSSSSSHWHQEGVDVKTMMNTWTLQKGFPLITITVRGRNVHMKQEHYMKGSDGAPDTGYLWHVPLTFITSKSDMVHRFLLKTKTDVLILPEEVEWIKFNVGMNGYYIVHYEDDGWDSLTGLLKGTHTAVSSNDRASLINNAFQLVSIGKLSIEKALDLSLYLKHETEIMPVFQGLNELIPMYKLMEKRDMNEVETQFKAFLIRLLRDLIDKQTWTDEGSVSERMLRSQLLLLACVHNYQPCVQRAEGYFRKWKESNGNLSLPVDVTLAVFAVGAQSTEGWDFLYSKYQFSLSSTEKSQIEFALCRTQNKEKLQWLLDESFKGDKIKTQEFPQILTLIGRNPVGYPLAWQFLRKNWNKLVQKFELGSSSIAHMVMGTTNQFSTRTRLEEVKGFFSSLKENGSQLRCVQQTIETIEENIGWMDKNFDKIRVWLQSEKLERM
# RAD52 anneal inh – RAD52 (human) annealing inhibition; recombinant RAD52 DNA annealing, FRET fluorescence; inhibition, % at 18.7 µM; 360,000 compounds, 0.46% hits;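 active means every replicate showing at least 50% inhibition; inconclusive means mean inhibition at least 50% but not in every replicate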
# GSIS activator – GLuc luminescence reporter in INS-1E cells, primary screen for activators of glucose-dependent secretion of insulin | activation, % at 16.6 µM | 370,000 compounds, 0.61% hits | INS-1E GLuc reporter insulin secretion, 2-3 h;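 active means lowest replicate activation of at least 40%, so every replicate reaches that level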;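 further: 0% = median of neutral control wells and 100% = median of IBMX positive control wells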
# MLL AF4-AF9 inh – MLL-AF4/AF9 protein interaction inhibition; P42568; AlphaScreen, biotin-AF4 peptide binding to FLAG-AF9; inhibition, % at 10 µM; 350,000 compounds, 0.47% hits;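 active means every replicate reaching a set inhibition limit, whatever the replicate mean, cut at about 25% in these data; inconclusive means mean inhibition reaches that limit but some replicates miss it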;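 further: 0% = plate neutral control median and 100% = total signal loss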
# * = called active by the depositor; ? = inconclusive; · = no result given.
SMILES,PGC1a acetyl inh,RAD54 branch,ERAP1 inh,RAD52 anneal inh,GSIS activator,MLL AF4-AF9 inh
CCN(CC)CCCNC(=O)c1ccc(CS(=O)(=O)c2ccccc2OC)o1,1.7,-9.2,-2.0,-7.9,·,-1.4
CN(C)C(=O)c1cccc(-c2ccc(C3[C@@H]4CN(S(=O)(=O)Cc5ccccc5)C[C@H]3N4)cc2)c1 (stereo partly drawn),6.6,·,-0.2,-3.4,-5.9,0.4
O=C(O)c1ccccc1/C=N/NC(=S)NC1CCCCC1,1.2,8.5,-0.8,5.3,75.5*,6.4
O=C(NC1CCCCCCC1O)c1ccccc1 (stereo not drawn),57.1*,·,0.1,-13.5,1.1,-3.9
CO[C@@H]1CN(C)C(=O)c2ccc(NC(=O)c3ccccc3)cc2OC[C@H](C)NC[C@H]1C,3.2,5.7,-1.3,-2.7,10.8,-8.7
C[C@H](O)C#Cc1ccc2c(c1)O[C@@H](CN(C)C(=O)Cc1ccccn1)[C@H](C)CN([C@@H](C)CO)S2(=O)=O,1.2,1.2,-1.3,-2.2,8.7,-3.3
C[C@@H]1CN([C@H](C)CO)C(=O)c2cc(NS(=O)(=O)c3ccccc3)ccc2O[C@H]1CN(C)C(=O)Nc1ccc(C(F)(F)F)cc1,12.0,·,·,·,-8.4,·
O=C(CCC1CCN(Cc2ccccc2Cl)CC1)NC1CC1,94.6*,-2.5,-0.1,-12.8,11.6,1.2
C/C=C/c1ccc([C@@H]2[C@H]3CN(C(=O)CN(C)C)CCCCN3[C@H]2CO)cc1,·,·,·,·,9.8,·
[N-]=[N+]=NCc1ccccc1C[C@]1(C(=O)N2CCCCC2)COC(c2ccc(OCCCO)cc2)=N1,2.3,-2.4,-0.6,4.5,·,-2.3
C[C@@H]1CN(C)C(=O)c2cccnc2O[C@H]1CN(C)C,·,·,·,·,6.8,·
COc1cccc(N/C=C/c2onc(C)c2[N+](=O)[O-])c1,·,2.5,·,·,52.1*,·
CCc1nc2ccc(C(=O)NCc3ccccc3OC)cn2c1N(C)Cc1ccc(N(C)C)cc1,-3.2,1.8,0.0,-100.8,·,26.0*
O=C(NC1CCCC1)N1CCCCN2[C@@H](CO)[C@H](c3ccc(/C=C/c4ccccc4)cc3)[C@@H]2C1,3.8,-2.0,-1.5,3.3,-11.3,21.8
CNC[C@H]1Oc2c(NS(=O)(=O)c3ccc(C)cc3)cccc2C(=O)N([C@H](C)CO)C[C@@H]1C,8.7,11.4,-0.8,-0.8,2.4,-1.7
NNc1nc(-c2ccccc2)c2cc(Br)ccc2n1,22.8,0.8,1.9,-48.8,48.8*,2.4
CC(C)N1CCc2c(sc(NC(=O)Cc3ccccc3)c2C(N)=O)C1,32.1,12.6,5.9,-2.3,0.8,0.8
Cn1ccc2c(-c3cccnc3)cc3c(c21)C1CCC3O1 (stereo not drawn),9.7,1.8,-0.8,-10.3,16.0,0.1
O=C(c1ccccc1)N1CC(=O)N2[C@H](CO)[C@H](c3ccc(C#Cc4ccccc4)cc3)[C@H]2C1,-13.4,·,-0.6,-37.2,-5.8,-1.6
C=CCN(CC=C)Cc1cc(=O)n2c(-c3ccccc3)csc2n1,·,-3.9,0.3,-35.9,1.2,48.7*
Cc1cccc(NC(=O)c2ccc(OCc3c(C)noc3C)cc2)c1C,-0.7,-3.5,-1.3,-4.1,136.6*,-0.9
CN(c1ccccc1)c1nc(N)c([N+](=O)[O-])c(N2CCOCC2)n1,5.3,·,5.5,-7.9,45.3*,2.5
CNc1nc(N)c(C(=O)C(C)(C)C)s1,·,·,-1.6,-13.9,47.0*,2.8
CC(=O)Nc1ccc(NC(=S)NC(=O)C2CCCC2)cc1,0.3,3.8,-1.9,-14.6,-1.5,-0.4
COc1ccccc1C(=O)Nc1c2c(nn1-c1cccc(C)c1C)CS(=O)(=O)C2,8.4,5.9,·,·,58.5*,·
SMILES,PGC1a acetyl inh,RAD54 branch,ERAP1 inh,RAD52 anneal inh,GSIS activator,MLL AF4-AF9 inh
CN(C)C(CNC(=O)c1ccc(Br)cc1)c1ccco1 (stereo not drawn),-0.2,-9.5,1.0,-9.4,19.1,1.2
Cc1ccc(CNC(=O)c2ccc(CS(=O)(=O)c3ccccc3)o2)cc1,43.9*,9.2,-4.2,-14.7,-8.4,-22.7
COc1ccc(NCc2ccc(OC)c(Cn3ccnc3)c2)c(OC)c1,5.3,0.3,1.2,-19.7,27.2,33.6*
O=C(CCl)N=c1sccn1Cc1cccc2ccccc12,·,·,1.2,-14.7,27.1,-2.5
CN(C)CCCNC(=O)C[C@@H]1C=C[C@@H](NS(=O)(=O)c2ccc(F)cc2)[C@H](CO)O1,12.9,-5.0,0.5,1.2,·,-1.1
COc1cc(/C=C2/SC(=S)N(CC(=O)O)C2=O)ccc1OC(=O)c1ccco1,·,-27.1,55.7*,-143.7,-15.8,0.7
CCN1CCN(C2=C(NS(=O)(=O)c3ccc(C)cc3)C(=O)c3ccccc3C2=O)CC1,-9.1,-5.3,0.7,-24.0,-5.5,13.7
C[C@H]1CN(C)C(=O)c2cccc(N(C)C)c2O[C@@H]1CN(C)S(C)(=O)=O,·,·,·,·,13.6,·
CC(C)CC#Cc1ccc2c(c1)O[C@H](CN(C)C(=O)Cc1cccnc1)[C@@H](C)CN([C@H](C)CO)S2(=O)=O,-6.8,-13.6,·,-10.8,-16.0,4.0
Cc1ncc(N=Nc2ccc(F)cc2)c(-c2ccc(Cl)cc2)n1,3.2,-4.4,·,·,59.4*,·
Cc1cccc(-c2cc3nc4c(c(N5CCCC(O)C5)n3n2)CCC4)c1 (stereo not drawn),4.5,-9.1,·,·,85.6*,·
C[C@@H]1CN([C@@H](C)CO)C(=O)Cc2cc(N(C)C)ccc2O[C@@H]1CN(C)Cc1ccc(-c2ccccc2)cc1,-11.7,-7.5,-1.6,7.1,-12.5,42.2*
COc1ccc(C2=Nn3c(nnc3-c3ccccc3OC)SC2)cc1OCC1CC1,-23.8,1.9,·,-20.2,49.8*,2.7
